Several values for one entry are separate records, joined by “and”; a condition that tells them apart may be missing. Identical values can stand only once. Inconclusive results are not listed. Where a call stands in place of a potency, no number is given. The source holds several records for some structures; these can differ, active in one and inactive in another. Activity calls are given as the source filed them. Calls follow the shape of the dose curve; as a rule, active = well fitted activation curve with a large enough effect in the repeat runs; inconclusive = weak or mixed curves; inactive = flat fitted curve, though single readings scatter. Starred links: 1 amine or outer side, 2 acyl side, 3 side chain; linkers in the order of their positions; H or OH if unused. Positions of bridges follow the written chain, without caps; N, C: chain ends. Non-standard residues stand in square brackets, D forms with d. Residues, ends and D or L forms follow the SMILES beside them. Chains are numbered I, II in the order given. Actinocin(9to1) = Cc1c2oc3c(C)ccc(C(=O)[*:1])c3nc-2c(C(=O)[*:2])c(N)c1=O; NMeV = CN[C@H](C(=O)O)C(C)C; Sar = CNCC(=O)O
Assay: A CellTox Green Cytotoxicity Assay to monitor cytotoxicity in HEK293 cells - 40 hour (AID 1224871); also: nearly all actives have a fitted effect of over 45% in size
Details: CellTox Green fluorescence; series mostly up to 76.8 µM
From the text: National Center for Advancing Translational Sciences [NCATS]
NIH Chemical Genomics Center [NCGC]
U.S. Environmental Protection Agency [EPA]
National Institutes of Environmental Health Sciences [NIEHS]
National Toxicology Program [NTP]
Cell-based models are critical for drug discovery. Determining the natural cytotoxic effects resulting from test compounds is an essential research activity. A CellTox Green Cytotoxicity Assay to monitor cytotoxicity in real time of continues cell culture during 40 hours of the compound treatment was used to screen Tox21 10K library compounds in Hek293 cells. CellTox Green Cytotoxicity Assay is a nonlytic, homogeneous, biofluorescent method to measure cytotoxicity in cell culture after experimental manipulation. The assay system uses a proprietary asymmetric cyanine dye that is excluded from viable cells but preferentially stains the dead cell's DNA. […] Viable cells produce no appreciable increases in fluorescence. Therefore, the fluorescence signal produced by the binding interaction with dead cell DNA is proportional to cytotoxicity.
The mixture of Hek293 cell suspension and reagents were dispensed at 600cells/6 ul/well in 1536-well tissue culture treated black solid bottom plates using a Multidrop dispenser. After the assay plates were incubated at a 37 C/5% CO2 incubator for 5 hours, 23 nL of compounds dissolved in DMSO, positive and negative controls was transferred to the assay plate by a pintool work station. The plates were incubated at 37 C for 40 hours. The fluorescence intensity were measured at 0h, 8h, 16h, 24h, 32h and 40h time points using ViewLux plate reader during compound treatment.
Potency is read from the fitted curve at half-maximal effect.

Structure (SMILES) | Potency
CC(C)(c1ccccc1)c1ccc(Nc2ccc(C(C)(C)c3ccccc3)cc2)cc1 | inactive
C1COC(NC(C2CC2)C2CC2)=N1 | inactive
NCCO | inactive
CCCOC(=O)c1cc(O)c(O)c(O)c1 | inactive
Oc1c(Cl)cc(Cl)cc1Sc1cc(Cl)cc(Cl)c1O | 49.1 µM (active) and 43.6 µM (active) and inactive
CC[C@H]1CN2CCc3cc(OC)c(OC)cc3[C@@H]2C[C@@H]1C[C@H]1NCCc2cc(OC)c(OC)cc21 | 55.1 µM (active)
CC(C)CCOCc1ccccc1 | inactive
C=CC(=O)OCCCCCCOC(=O)C=C | 54.9 µM (active)
CCCN[C@H]1CCc2nc(N)sc2C1 | inactive
CC(=O)CC(C)=O | inactive
CC(C)CCCCCCc1ccc(O)cc1 | 19.8 µM (active) and 38.9 µM (active)
C#CC(C)(CC)OC(=O)c1ccccc1C(=O)O (stereo not given) | inactive
O=S(=O)(O)c1ccc2nc(-c3ccccc3)[nH]c2c1 | inactive
Cc1c2oc3c(C)ccc(C(=O)N[C@@H]4C(=O)N[C@H](C(C)C)C(=O)N5CCC[C@H]5C(=O)N(C)CC(=O)N(C)[C@@H](C(C)C)C(=O)O[C@@H]4C)c3nc-2c(C(=O)N[C@@H]2C(=O)N[C@H](C(C)C)C(=O)N3CCC[C@H]3C(=O)N(C)CC(=O)N(C)[C@@H](C(C)C)C(=O)O[C@@H]2C)c(N)c1=O (I: T[dV]P[Sar][NMeV] / II: T[dV]P[Sar][NMeV]; ester I:1-I:C, II:1-II:C; linker I:N-II:N via Actinocin(9to1)) | inactive
NC12CC3CC(CC(C3)C1)C2 | inactive
NC(N)=Nc1nc(CSCC/C(N)=N/S(N)(=O)=O)cs1 | inactive
O=C(O)c1cccc(C(=O)O)c1 | inactive
CC(C)(C)NCC(O)c1cc(O)cc(O)c1 (stereo not given) | inactive
CC1=CC(=O)c2ccccc2C1=O | 21.9 µM (active) and 23.9 µM (active)
NC(N)=NC(=O)Cc1c(Cl)cccc1Cl | inactive

Structure (SMILES) | Potency
O=C(Oc1ccccc1)c1ccccc1O | inactive
O=C1Nc2ccccc2C1(c1ccc(O)cc1)c1ccc(O)cc1 | inactive
CC(=O)O[C@]1(C(C)=O)CC[C@H]2[C@@H]3C[C@H](C)C4=CC(=O)CC[C@]4(C)[C@H]3CC[C@@]21C | 48.9 µM (active) and inactive
COc1nc(C)nc(Cl)c1NC1=NCCN1 | inactive
NC(=Nc1ccccc1)Nc1ccccc1 | inactive
CC(N)=O | inactive
CCCCCC(=O)O[C@]1(C(C)=O)CC[C@H]2[C@@H]3CCC4=CC(=O)CC[C@]4(C)[C@H]3CC[C@@]21C | inactive
COC(=O)/C=C/c1ccccc1 | inactive and 21.9 µM (active)
CN(C)c1ccc2nc3ccc(=[N+](C)C)cc-3sc2c1 | inactive
CC[C@@H](N)CO | inactive
COc1cc(C(=S)N2CCOCC2)ccc1O | inactive
Cc1cc(C(C)(C)C)c(O)c(C(C)(C)C)c1 | 49.1 µM (active)
CO[Si](OC)(OC)c1ccccc1 | inactive
Clc1ccc2c(c1)C(N1CCNCC1)=Nc1ccccc1O2 | 26.8 µM (active)
COC(c1ccccc1)(c1ccccc1)[C@H](Oc1nc(C)cc(C)n1)C(=O)O | inactive
O=C(Cl)c1cccc(C(=O)Cl)c1 | inactive
OCCN1CCNCC1 | inactive
c1cnc2cc3c(cc2n1)C1CNCC3C1 | inactive
CCN(CC)CCOc1ccc(/C(=C(\Cl)c2ccccc2)c2ccccc2)cc1 | 19.9 µM (active) and 23.9 µM (active)
Cc1ccnc2c1NC(=O)c1cccnc1N2C1CC1 | inactive

Reference: PubChem BioAssay (Tox21)
